Data taken from article PMC7862700, “An all-to-all approach to the identification of sequence-specific readers for epigenetic DNA modifications on cytosine”.

Legend:
Assay in all cases: DAPPL (digital affinity profiling via proximity ligation, sequencing); 10 mM Tris-HCl pH 7.5, 50 mM NaCl, 1 mM DTT, 4% glycerol, room temperature, 30 min; GST-TFs on glutathione beads, 16-mer random dsDNA library, 0.1% formaldehyde crosslink after washing; high values mean tight binding
[1] = target: T1, FLI1 (Homo sapiens, UniProt Q01543 1-452); details: protein: recombinant; tags: N-terminal GST; dsDNA, one strand shown
T1 sequence: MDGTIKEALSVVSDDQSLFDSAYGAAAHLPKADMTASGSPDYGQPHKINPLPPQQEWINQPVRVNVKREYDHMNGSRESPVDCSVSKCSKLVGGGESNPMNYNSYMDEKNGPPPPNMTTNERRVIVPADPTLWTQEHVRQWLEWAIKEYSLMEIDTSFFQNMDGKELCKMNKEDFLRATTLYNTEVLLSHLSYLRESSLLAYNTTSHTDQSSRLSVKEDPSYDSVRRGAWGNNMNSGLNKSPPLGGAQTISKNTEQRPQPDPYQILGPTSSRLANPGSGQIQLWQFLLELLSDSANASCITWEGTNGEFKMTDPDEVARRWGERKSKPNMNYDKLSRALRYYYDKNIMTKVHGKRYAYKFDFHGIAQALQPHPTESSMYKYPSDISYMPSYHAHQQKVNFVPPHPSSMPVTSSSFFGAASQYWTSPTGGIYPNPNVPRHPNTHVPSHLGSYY
Procedure, shortened: (§1)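 After expression in yeast as GST fusions, human transcription factors were bound to glutathione beads, DNA-barcoded and mixed with a tag-only sample. The pools were incubated with 200 nmole of a 16-mer random double-stranded DNA library in Tris/NaCl/DTT/glycerol buffer (30 min, room temperature), washed and crosslinked with 0.1% formaldehyde. Proximity ligation with BsaI/T4 ligase ran for 1 h at 37 °C, before PCR amplification and sequencing on an Illumina NextSeq500. Binding signal is a hexamer's read frequency for a factor divided by its frequency for the tag-only sample.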

[2] = target: T2, ELK1 (Homo sapiens, UniProt P19419 1-428); details: protein: recombinant; tags: N-terminal GST; dsDNA, one strand shown
T2 sequence: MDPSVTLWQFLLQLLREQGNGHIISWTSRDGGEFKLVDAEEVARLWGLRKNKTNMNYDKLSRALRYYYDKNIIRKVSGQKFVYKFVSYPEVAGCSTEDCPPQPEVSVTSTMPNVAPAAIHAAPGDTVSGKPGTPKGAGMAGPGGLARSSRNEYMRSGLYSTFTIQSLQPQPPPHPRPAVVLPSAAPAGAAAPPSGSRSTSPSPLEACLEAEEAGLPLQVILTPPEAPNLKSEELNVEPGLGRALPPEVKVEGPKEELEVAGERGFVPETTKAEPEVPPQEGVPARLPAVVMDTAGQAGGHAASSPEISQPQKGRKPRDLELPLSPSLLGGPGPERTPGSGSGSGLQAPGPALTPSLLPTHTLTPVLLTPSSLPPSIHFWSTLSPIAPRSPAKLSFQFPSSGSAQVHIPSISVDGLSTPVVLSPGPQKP
Procedure, shortened: as §1

[3] = target: T3, GABPA (Homo sapiens, UniProt Q06546 1-454); details: protein: recombinant; tags: N-terminal GST; dsDNA, one strand shown
T3 sequence: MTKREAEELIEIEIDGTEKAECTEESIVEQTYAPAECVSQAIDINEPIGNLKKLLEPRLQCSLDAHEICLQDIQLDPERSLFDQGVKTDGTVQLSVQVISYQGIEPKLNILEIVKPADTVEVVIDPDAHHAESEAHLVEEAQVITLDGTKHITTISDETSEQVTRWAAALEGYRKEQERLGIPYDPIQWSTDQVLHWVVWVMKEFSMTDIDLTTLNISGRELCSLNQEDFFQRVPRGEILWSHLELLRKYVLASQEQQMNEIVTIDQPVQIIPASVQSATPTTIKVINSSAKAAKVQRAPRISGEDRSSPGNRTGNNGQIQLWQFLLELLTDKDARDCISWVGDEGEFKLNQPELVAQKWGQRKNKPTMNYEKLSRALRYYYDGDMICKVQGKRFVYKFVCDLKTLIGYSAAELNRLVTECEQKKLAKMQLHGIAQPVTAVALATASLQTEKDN
Procedure, shortened: as §1

[4] = target: T4, ERG (Homo sapiens, UniProt P11308 1-479); details: protein: recombinant; tags: N-terminal GST; dsDNA, one strand shown
T4 sequence: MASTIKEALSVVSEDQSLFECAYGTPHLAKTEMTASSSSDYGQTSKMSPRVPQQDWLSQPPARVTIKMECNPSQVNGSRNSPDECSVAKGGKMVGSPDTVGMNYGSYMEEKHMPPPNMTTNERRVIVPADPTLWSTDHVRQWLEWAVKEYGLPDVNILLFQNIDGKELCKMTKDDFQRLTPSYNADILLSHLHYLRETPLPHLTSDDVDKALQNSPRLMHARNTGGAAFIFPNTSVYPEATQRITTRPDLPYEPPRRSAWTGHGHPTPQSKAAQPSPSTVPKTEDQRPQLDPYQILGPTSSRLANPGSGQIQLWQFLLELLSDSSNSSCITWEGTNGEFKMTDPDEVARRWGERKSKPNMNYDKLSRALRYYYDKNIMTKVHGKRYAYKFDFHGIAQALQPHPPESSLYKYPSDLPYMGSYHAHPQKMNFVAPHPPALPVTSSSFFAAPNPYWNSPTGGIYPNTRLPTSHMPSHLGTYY
Procedure, shortened: as §1

[5] = target: ELF1 (Homo sapiens, UniProt P32519 1-619); details: protein: recombinant; tags: N-terminal GST; dsDNA, one strand shown
ELF1, sequence (P32519 whole entry): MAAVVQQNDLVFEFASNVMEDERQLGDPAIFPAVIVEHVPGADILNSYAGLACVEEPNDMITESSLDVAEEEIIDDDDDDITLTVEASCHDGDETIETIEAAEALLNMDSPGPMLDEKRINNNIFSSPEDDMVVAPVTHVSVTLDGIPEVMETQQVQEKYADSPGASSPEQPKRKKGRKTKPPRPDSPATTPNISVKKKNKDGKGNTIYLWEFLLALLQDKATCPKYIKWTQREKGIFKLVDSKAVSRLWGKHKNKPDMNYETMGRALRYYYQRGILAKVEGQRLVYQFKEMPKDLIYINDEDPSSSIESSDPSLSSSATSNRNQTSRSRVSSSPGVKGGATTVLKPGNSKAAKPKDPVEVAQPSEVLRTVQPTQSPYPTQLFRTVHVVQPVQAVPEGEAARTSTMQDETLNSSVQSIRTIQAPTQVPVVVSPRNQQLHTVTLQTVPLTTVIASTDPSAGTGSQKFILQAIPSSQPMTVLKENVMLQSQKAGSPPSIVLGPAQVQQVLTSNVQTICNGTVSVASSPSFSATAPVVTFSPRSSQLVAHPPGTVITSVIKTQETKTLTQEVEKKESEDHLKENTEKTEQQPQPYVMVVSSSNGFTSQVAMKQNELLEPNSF
Procedure, shortened: as §1

[6] = target: T5, EHF (Homo sapiens, UniProt Q9NZC4 1-300); details: protein: recombinant; tags: N-terminal GST; dsDNA, one strand shown
T5 sequence: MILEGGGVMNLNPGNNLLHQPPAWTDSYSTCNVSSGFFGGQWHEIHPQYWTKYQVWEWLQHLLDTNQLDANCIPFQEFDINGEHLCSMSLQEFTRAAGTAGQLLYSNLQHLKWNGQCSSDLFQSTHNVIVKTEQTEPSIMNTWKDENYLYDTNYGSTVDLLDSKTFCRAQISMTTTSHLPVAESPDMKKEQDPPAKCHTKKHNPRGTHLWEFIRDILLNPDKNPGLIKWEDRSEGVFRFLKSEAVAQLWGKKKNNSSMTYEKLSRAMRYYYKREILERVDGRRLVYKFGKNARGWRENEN
Procedure, shortened: as §1

[7] = target: SPI1 (Homo sapiens, UniProt P17947 1-270); details: protein: recombinant; tags: N-terminal GST; dsDNA, one strand shown
Procedure, shortened: as §1

[8] = target: SPIB (Homo sapiens, UniProt Q01892 1-262); details: protein: recombinant; tags: N-terminal GST; dsDNA, one strand shown
SPIB, sequence (Q01892 whole entry): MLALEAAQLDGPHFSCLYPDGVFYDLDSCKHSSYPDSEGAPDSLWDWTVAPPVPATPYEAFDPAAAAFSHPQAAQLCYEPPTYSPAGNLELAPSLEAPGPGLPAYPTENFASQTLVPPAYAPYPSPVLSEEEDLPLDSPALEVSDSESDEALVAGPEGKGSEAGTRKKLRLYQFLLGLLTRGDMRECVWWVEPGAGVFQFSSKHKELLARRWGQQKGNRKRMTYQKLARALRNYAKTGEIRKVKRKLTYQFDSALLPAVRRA
Procedure, shortened: as §1

[9] = target: T6, ELK3 (Homo sapiens, UniProt P41970 1-407); details: protein: recombinant; tags: N-terminal GST; dsDNA, one strand shown
T6 sequence: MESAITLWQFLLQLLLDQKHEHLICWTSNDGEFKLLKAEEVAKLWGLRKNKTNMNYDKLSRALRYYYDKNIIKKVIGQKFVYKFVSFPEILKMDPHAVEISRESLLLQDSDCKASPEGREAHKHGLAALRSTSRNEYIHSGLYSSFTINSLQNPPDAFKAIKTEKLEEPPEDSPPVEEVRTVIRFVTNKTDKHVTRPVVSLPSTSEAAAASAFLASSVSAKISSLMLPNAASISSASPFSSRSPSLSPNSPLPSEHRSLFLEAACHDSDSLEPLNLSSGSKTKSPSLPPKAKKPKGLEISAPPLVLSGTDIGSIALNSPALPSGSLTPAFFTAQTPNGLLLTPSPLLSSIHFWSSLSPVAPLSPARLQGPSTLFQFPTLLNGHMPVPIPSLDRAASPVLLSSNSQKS
Procedure, shortened: as §1

[10] = target: T7, FEV (Homo sapiens, UniProt Q99581 1-238); details: protein: recombinant; tags: N-terminal GST; dsDNA, one strand shown
T7 sequence: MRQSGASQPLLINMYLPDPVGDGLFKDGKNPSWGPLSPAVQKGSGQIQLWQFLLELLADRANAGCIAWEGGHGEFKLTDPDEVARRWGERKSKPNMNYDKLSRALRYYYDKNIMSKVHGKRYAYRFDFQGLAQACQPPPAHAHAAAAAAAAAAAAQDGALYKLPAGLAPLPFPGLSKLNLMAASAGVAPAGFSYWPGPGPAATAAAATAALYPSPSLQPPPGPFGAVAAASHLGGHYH
Procedure, shortened: as §1

[11] = target: ETV5 (Homo sapiens, UniProt P41161 1-510); details: protein: recombinant; tags: N-terminal GST; dsDNA, one strand shown
ETV5, sequence (P41161 whole entry): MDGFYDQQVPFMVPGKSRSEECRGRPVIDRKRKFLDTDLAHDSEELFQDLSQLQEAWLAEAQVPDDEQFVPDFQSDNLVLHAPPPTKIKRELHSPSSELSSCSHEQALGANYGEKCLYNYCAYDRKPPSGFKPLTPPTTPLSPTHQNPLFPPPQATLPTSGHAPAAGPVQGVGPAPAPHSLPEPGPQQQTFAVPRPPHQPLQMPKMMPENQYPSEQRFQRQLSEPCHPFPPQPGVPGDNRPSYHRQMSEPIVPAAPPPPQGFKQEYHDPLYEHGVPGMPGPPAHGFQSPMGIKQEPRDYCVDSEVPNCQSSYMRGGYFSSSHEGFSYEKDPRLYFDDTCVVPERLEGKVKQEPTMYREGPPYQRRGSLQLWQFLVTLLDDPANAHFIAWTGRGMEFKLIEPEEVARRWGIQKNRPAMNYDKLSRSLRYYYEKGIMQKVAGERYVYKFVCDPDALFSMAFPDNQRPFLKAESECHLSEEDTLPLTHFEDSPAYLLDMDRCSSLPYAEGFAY
Procedure, shortened: as §1

[12] = target: HSF1 (Homo sapiens, UniProt Q00613 1-529); details: protein: recombinant; tags: N-terminal GST; chain copies: 3; dsDNA, one strand shown
HSF1, sequence (Q00613 whole entry): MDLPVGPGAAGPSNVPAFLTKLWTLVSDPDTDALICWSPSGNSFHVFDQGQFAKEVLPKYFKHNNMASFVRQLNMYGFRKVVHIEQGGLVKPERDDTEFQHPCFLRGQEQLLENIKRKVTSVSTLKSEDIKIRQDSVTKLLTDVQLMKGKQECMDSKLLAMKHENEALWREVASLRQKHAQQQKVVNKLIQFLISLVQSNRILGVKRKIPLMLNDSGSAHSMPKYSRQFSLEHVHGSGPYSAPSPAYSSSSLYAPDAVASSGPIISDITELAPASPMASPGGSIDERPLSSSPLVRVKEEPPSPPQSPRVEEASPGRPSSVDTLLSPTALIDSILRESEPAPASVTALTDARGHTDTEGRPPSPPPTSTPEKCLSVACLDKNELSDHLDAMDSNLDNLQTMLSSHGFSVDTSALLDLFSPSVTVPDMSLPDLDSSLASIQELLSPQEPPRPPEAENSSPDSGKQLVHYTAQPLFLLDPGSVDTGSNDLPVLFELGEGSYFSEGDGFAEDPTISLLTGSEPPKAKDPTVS
Procedure, shortened: as §1

[13] = target: T8, SPIC (Homo sapiens, UniProt Q8N5J4 1-248); details: protein: recombinant; tags: N-terminal GST; dsDNA, one strand shown
T8 sequence: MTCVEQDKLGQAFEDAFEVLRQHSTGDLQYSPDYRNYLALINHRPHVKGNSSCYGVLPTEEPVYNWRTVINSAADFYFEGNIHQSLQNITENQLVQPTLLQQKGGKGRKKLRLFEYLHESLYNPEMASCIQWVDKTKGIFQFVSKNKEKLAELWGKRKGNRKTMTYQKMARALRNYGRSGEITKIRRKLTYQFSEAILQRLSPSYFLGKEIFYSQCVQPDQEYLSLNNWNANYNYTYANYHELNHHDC
Procedure, shortened: as §1

[14] = target: ELF4 (Homo sapiens, UniProt Q99607 1-663); details: protein: recombinant; tags: N-terminal GST; dsDNA, one strand shown
ELF4, sequence (Q99607 whole entry): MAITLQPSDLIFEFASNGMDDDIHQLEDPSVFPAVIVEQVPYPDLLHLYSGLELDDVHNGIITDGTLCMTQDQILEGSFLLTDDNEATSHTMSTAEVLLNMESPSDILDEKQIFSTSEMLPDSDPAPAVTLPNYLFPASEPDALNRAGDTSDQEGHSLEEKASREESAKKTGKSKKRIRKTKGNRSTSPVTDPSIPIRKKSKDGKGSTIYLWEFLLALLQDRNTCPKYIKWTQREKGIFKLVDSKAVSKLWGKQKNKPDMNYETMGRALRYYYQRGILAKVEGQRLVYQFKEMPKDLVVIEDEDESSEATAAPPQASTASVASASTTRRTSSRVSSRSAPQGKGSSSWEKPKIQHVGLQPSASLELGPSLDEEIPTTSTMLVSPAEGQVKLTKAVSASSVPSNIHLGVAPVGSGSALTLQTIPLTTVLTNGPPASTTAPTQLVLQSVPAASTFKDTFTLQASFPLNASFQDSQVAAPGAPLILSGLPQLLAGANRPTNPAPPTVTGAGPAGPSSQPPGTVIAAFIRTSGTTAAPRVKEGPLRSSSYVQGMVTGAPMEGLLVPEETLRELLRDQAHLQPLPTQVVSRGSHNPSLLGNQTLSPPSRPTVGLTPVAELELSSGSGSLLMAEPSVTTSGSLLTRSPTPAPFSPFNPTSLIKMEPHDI
Procedure, shortened: as §1

[15] = target: T9, ELK4 (Homo sapiens, UniProt P28324-2 1-405); details: protein: recombinant; tags: N-terminal GST; dsDNA, one strand shown
T9 sequence: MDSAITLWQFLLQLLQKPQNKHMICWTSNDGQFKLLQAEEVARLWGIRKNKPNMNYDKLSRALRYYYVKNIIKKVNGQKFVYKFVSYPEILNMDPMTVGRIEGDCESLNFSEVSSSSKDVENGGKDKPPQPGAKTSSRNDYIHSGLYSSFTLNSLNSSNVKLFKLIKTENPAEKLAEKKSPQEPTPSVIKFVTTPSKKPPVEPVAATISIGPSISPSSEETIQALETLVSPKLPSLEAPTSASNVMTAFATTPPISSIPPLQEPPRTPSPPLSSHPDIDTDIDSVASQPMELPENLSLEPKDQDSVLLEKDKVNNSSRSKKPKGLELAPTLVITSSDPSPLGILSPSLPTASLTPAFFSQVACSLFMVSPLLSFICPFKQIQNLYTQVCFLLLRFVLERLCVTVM
Procedure, shortened: as §1

[16] = target: T10, ETV2 (Homo sapiens, UniProt O00321 1-342); details: protein: recombinant; tags: N-terminal GST; dsDNA, one strand shown
T10 sequence: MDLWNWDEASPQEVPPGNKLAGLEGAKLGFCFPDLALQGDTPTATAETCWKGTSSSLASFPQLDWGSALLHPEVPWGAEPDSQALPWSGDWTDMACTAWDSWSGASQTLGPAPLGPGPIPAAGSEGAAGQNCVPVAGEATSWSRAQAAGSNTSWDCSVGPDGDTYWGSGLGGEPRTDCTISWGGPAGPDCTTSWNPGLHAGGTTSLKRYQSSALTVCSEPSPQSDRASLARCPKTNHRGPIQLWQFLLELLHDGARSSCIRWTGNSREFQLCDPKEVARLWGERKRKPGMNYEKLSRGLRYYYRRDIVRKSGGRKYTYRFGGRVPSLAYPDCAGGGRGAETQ
Procedure, shortened: as §1

[17] = target: T11, ELF3 (Homo sapiens, UniProt P78545 1-371); details: protein: recombinant; tags: N-terminal GST; dsDNA, one strand shown
T11 sequence: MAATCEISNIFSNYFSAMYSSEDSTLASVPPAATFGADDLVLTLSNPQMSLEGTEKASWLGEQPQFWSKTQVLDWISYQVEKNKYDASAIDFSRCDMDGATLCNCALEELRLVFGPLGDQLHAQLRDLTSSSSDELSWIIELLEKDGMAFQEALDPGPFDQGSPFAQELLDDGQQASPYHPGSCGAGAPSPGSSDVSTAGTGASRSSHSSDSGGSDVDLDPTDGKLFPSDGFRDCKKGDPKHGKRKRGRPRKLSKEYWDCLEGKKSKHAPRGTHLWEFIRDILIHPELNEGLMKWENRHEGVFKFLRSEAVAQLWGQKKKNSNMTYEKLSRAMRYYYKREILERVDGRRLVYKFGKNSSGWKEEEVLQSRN
Procedure, shortened: as §1

[18] = target: CRX (Homo sapiens, UniProt O43186 1-299); details: protein: recombinant; tags: N-terminal GST; dsDNA, one strand shown
CRX, sequence (O43186 whole entry): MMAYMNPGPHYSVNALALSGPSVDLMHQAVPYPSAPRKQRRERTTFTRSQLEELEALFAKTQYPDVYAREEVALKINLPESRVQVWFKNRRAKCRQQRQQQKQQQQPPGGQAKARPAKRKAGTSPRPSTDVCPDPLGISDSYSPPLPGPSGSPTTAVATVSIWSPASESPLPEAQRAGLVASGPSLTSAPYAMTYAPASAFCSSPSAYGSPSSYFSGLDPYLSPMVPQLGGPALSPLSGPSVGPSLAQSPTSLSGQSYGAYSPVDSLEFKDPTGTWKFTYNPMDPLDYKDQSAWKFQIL
Procedure, shortened: as §1

[19] = target: ETV1 (Homo sapiens, UniProt P50549 1-477); details: protein: recombinant; tags: N-terminal GST; dsDNA, one strand shown
ETV1, sequence (P50549 whole entry): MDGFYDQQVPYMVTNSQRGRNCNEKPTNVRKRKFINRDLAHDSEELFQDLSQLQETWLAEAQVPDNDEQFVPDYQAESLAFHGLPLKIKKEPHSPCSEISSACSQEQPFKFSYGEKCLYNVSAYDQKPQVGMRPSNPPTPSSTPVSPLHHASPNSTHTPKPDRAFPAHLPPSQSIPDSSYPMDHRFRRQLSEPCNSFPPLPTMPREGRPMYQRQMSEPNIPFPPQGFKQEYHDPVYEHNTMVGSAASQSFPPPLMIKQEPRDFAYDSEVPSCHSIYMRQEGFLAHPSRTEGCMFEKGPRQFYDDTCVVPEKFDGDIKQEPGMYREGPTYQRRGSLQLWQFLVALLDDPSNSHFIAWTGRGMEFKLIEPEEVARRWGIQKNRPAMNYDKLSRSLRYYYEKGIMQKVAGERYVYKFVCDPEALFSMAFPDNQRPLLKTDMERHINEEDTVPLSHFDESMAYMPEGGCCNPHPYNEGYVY
Procedure, shortened: as §1

## CACTAA
[1]
  binding signal: 1.09 fold enrichment (6-mer frequency, TF over GST control)
[2]
  binding signal: 1.21 fold enrichment (6-mer frequency, TF over GST control)
[3]
  binding signal: 1.11 fold enrichment (6-mer frequency, TF over GST control)
[4]
  binding signal: 1.1 fold enrichment (6-mer frequency, TF over GST control)
[5]
  binding signal: 1.18 fold enrichment (6-mer frequency, TF over GST control)
[6]
  binding signal: 1.21 fold enrichment (6-mer frequency, TF over GST control)
[7]
  binding signal: 1.19 fold enrichment (6-mer frequency, TF over GST control)
[8]
  binding signal: 1.18 fold enrichment (6-mer frequency, TF over GST control)
[9]
  binding signal: 1.18 fold enrichment (6-mer frequency, TF over GST control)
[10]
  binding signal: 1.12 fold enrichment (6-mer frequency, TF over GST control)
[11]
  binding signal: 1.13 fold enrichment (6-mer frequency, TF over GST control)
[12]
  binding signal: 1.29 fold enrichment (6-mer frequency, TF over GST control)
[13]
  binding signal: 1.25 fold enrichment (6-mer frequency, TF over GST control)
[14]
  binding signal: 1.2 fold enrichment (6-mer frequency, TF over GST control)
[15]
  binding signal: 1.2 fold enrichment (6-mer frequency, TF over GST control)
[16]
  binding signal: 1.2 fold enrichment (6-mer frequency, TF over GST control)
[17]
  binding signal: 1.3 fold enrichment (6-mer frequency, TF over GST control)
[18]
  binding signal: 1.67 fold enrichment (6-mer frequency, TF over GST control)
[19]
  binding signal: 1.12 fold enrichment (6-mer frequency, TF over GST control)
